Data reported in PubChem BioAssay AID602376 (Johns Hopkins Ion Channel Center, 2012).
Entries with a potency or affinity are not part of this list. Records with an inconclusive call do not appear. The source made the active and inactive calls.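 Rule for the calls: active = raises choline transporter activity at one or more tested doses and gives a fitted dose-response curve; inconclusive = no clear call, values can overlap the other calls; inactive = no choline transporter activation at any dose, or no curve.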

The molecules below were run against High affinity choline transporter 1 (Homo sapiens) (UniProt Q9GZV3) (assay: human choline transporter potentiators, potency – cell-based, 10-point CRC, membrane potential dye, dose response (AID 602376)). Conditions: HEK293-CHT, choline-induced membrane potential dye, cells express CHT LV-AA mutant; series mostly up to 67 µM.
Chain of High affinity choline transporter 1 (Homo sapiens) (Q9GZV3 whole entry, looked up): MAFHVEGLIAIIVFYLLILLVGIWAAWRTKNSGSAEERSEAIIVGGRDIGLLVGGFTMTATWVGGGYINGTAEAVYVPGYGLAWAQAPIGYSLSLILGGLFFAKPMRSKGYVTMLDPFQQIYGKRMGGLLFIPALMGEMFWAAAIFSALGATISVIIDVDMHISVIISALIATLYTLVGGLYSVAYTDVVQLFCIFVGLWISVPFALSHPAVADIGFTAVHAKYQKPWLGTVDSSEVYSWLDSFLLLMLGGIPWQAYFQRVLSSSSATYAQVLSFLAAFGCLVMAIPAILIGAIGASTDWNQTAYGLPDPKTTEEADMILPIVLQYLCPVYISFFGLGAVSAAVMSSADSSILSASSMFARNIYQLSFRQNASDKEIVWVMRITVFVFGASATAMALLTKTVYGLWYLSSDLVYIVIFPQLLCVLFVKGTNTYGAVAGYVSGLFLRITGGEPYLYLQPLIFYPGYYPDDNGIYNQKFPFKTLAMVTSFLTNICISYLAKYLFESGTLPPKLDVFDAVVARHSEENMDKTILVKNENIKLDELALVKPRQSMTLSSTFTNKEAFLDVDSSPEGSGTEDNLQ
With `O=C1CCCCCCCCCC/C(=N\O)CCCO1` the outcome was “inactive”. With `Cn1c(=O)c(=O)n(C)c2cc(S(=O)(=O)N3CCC(N4CCCCC4)CC3)ccc21` the outcome was “inactive”. For `CC1(C)Cc2c(sc3nc4n(c(=N)c23)CCC4)CO1`, the outcome was “inactive”. For `CC(=O)N1CCN(c2ccccc2NC(=O)COc2cc(C)ccc2C(C)C)CC1`, the outcome was “inactive”. `CCC(C)Nc1nc(CN2CCOCC2)nc2sc3c(c12)CCC3` (centres undefined) was tested, and the outcome was “inactive”. With `NCCCC[C@H]1CN=C(N)N1CCCCC1CCCCC1` the outcome was “inactive”. With `CCc1cccc(C)c1NC(=O)CN(C)Cc1ccc(Br)cc1` the outcome was “inactive”. `Cc1ccc(Cl)cc1N1CCN(C(=O)C2CCC(=O)N(C3CCCCCC3)C2)CC1` (centres undefined) was tested, and the outcome was “inactive”. In the case of `CN(Cc1ccc(F)cc1)C(=O)C(c1ccccc1)c1ccccc1`, the outcome is reported as “inactive”. In the case of `CCOC(=O)c1cc2c(=O)n3ccccc3nc2n(CC2CCCO2)c1=NC(=O)/C=C/c1ccccc1` (centres undefined), the outcome is reported as “inactive”. With `N=c1c2c(n(Cc3ccc(Cl)c(Cl)c3)c3c1CCC3)CCCC2` the outcome was “inactive”. With `CCOC(=O)C[C@H]1c2ccccc2S(=O)(=O)N1Cc1cccc(C(F)(F)F)c1` the outcome was “inactive”. For `CCOC(=O)C1CCN(C(=O)CCc2nnc3ccc(N4CCN(C)CC4)nn23)CC1`, the outcome was “inactive”. `C=CCN1C(c2ccc(OCC)cc2)=CS/C1=C(\C#N)c1nnc2n1CCCCC2` was tested, and the outcome was “inactive”. For `CC(Sc1ccc(Cl)cc1)C(=O)Nc1ccccc1-c1ccccc1` (centres undefined), the outcome was “inactive”. `Cn1c(=O)c2c(nc(CN3CCN(c4cccc(Cl)c4)CC3)n2CCc2ccccc2)n(C)c1=O` was tested, and the outcome was “inactive”. For `COc1ccc(C(=O)c2coc3ccc(O)c(CN4CCOCC4)c23)cc1`, the outcome was “inactive”. In the case of `Cc1cccc(Oc2nc(CN3CCOCC3)nc3sc4c(c23)CCCC4)c1`, the outcome is reported as “inactive”. In the case of `CCOC(=O)c1c[nH]c2nc(C)ccc2c1=O`, the outcome is reported as “inactive”. `COc1cccc(C(c2nnnn2Cc2ccco2)N2CCN(c3cccc(C)c3C)CC2)c1OC` (centres undefined) was tested, and the outcome was “inactive”. In the case of `COC(=O)CNC(c1ccccc1)c1cc(C)ccc1NC(=O)c1cccc(Cl)c1` (centres undefined), the outcome is reported as “inactive”. For `O=C(COc1ccccc1)NCC(c1ccco1)N1CCN(c2ccccc2)CC1` (centres undefined), the outcome was “inactive”. With `O=C(NC1CCCC1)C(c1ccsc1)N(Cc1ccco1)C(=O)Cc1cccs1` (centres undefined) the outcome was “inactive”. With `Cc1noc(C)c1CSc1nc2ccccc2c(=O)n1-c1ccccc1` the outcome was “inactive”. `Nc1sc(-c2ccccc2)n[n+]1Cc1cccc2cccnc12` was tested, and the outcome was “inactive”. With `COc1cccc(-c2cn(C[C@H]3CC[C@@H]([C@@H]4CC[C@H](Cn5cc(-c6cccc(OC)c6)nn5)O4)O3)nn2)c1` the outcome was “inactive”. `O=C(NCCC1=CCCCC1)C1CCN(Cc2cnn(-c3ccccc3)c2-n2cccc2)CC1` was tested, and the outcome was “inactive”. `CCn1cc(C(=O)OCC(=O)OC2CC(C)CCC2C(C)C)c(=O)c2ccc(C)nc21` (centres undefined) was tested, and the outcome was “inactive”. For `Cc1ccc(-n2c(SCCN)nnc2-c2cccc(C)c2)cc1`, the outcome was “inactive”. With `COc1cccc(C(c2nnnn2CCc2ccccc2)N2CCN(c3ccccc3)CC2)c1OC` (centres undefined) the outcome was “inactive”. With `C/C(=N\NC(=O)c1nnn(-c2nonc2N)c1CN1CCC(C)CC1)c1cccc(Br)c1` the outcome was “inactive”. `O=C(NCC(c1ccco1)N1CCc2ccccc2C1)c1cccc(F)c1` (centres undefined) was tested, and the outcome was “inactive”. In the case of `CCOc1cc(NC(=O)c2ccco2)c(OCC)cc1NC(=O)c1ccco1`, the outcome is reported as “inactive”. `COC(=O)c1sc(NC(=O)C(C)c2ccccc2)nc1C` (centres undefined) was tested, and the outcome was “inactive”. For `CCN1CCc2nc(NC(=O)C(c3ccccc3)c3ccccc3)sc2C1`, the outcome was “inactive”. With `Cc1ccc(-c2c(C(=O)N(C)Cc3ccccc3)oc(=O)c3ccccc23)cc1` the outcome was “inactive”. In the case of `O=C1CCC(C(=O)N(Cc2cccs2)C2(C(=O)NC3CCCCC3)CCCCC2)N1` (centres undefined), the outcome is reported as “inactive”. With `FC(F)(F)COc1nc(OCC(F)(F)F)nc(N2CCN(c3ccccc3)CC2)n1` the outcome was “inactive”. In the case of `COc1ccc(C(=O)CSc2nnc(CNC(=O)c3ccco3)n2C)cc1`, the outcome is reported as “inactive”.
